CYP2C9 inhib: inhibitors of human CYP2C9; P11712; CYP2C9 Supersomes, luciferin-H conversion, luminescence; inhibition, % at 5 µM; actives 20% (n = 96,000); AID 777;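 active = blocking of liver enzyme CYP2C9 beyond about 50% at 5 µM, limit read from the data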
CYP2C9 activ: CYP2C9 (human) activation | recombinant CYP2C9, luciferin-H conversion, luminescence; hits give high values; factor 1 = untreated enzyme, 0 = blocked | activation factor at 5 µM | actives 1.4% (n = 96,000) | AID 1024;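 active = activation factor of 2 or more for CYP2C9 at a 5 µM dose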;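 also: 0 = sulfaphenazole-blocked wells and 1 = vehicle-only wells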
MRP resist rev: MRP-mediated drug resistance reversal; differential viability (reversal), % at 10 µM; AID 602; H69AR cells + 2 uM doxorubicin, CellTiter-Glo, 72 h; actives 0.04% (n = 85,000);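 active = viability drop by adding the cancer drug above about 55%, with treated viability meeting a 40% cutoff, limit read from the data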;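 also: viability without doxorubicin minus viability with 2 µM doxorubicin for each compound; larger differential means the compound sensitizes cells more to doxorubicin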
CYP2C19 inhib: human CYP2C19 inhibition; CYP2C19 Supersomes, luciferin-H EGE luminescence, 30 min; inhibition, % at 5 µM; actives 21% (n = 96,000); AID 778;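 active = CYP2C19 inhibition above a set limit at 5 µM in the primary screen, cut at about 50% in these data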;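 also: plate controls were negative control wells for no effect and 2.5 mM tranylcypromine positive control for full effect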
Target sequence (P33261 whole entry, looked up): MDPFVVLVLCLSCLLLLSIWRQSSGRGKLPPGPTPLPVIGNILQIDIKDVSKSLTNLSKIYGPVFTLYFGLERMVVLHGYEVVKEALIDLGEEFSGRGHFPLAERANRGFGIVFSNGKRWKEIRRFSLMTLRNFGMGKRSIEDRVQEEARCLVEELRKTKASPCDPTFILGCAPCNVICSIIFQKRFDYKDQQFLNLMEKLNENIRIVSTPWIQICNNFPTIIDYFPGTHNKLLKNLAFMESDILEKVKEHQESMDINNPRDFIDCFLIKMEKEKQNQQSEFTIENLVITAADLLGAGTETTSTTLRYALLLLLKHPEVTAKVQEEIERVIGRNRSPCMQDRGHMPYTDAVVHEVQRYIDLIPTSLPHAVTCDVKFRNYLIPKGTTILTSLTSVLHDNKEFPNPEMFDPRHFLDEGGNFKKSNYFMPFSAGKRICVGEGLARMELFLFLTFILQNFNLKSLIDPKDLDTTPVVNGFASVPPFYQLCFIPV
MRP-1 activ: MRP-1 activation; H69AR cells + doxorubicin, viability rescue, CellTiter-Glo; viability increase, % at 10 µM; actives 0.61% (n = 140,000);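 active = viability gain under doxorubicin at or above a set limit, the compound median plus 3 SD, cut at about 4.7% in these data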;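 also: MRP-1 overexpressing cells given doxorubicin 25 µM after compound pretreatment; 18-22 h compound pretreatment then 72 h with doxorubicin before readout; 0% = doxorubicin-only wells and 100% = vehicle-treated cells without doxorubicin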
CYP2C19 activ: cytochrome P450 2C19 (human) activation | P33261 | recombinant CYP2C19, luciferin-H EGE luminescence; hits give high values; 0 = fully inhibited enzyme, 1 = untreated enzyme | activation factor at 5 µM | 96,000 tested, under 10 active | AID 1025;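 active = activation factor of at least 2 at 5 µM in the primary screen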;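 also: 0 = wells with 2.5 mM tranylcypromine and 1 = vehicle-only wells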
The depositor's hits bear a star; nt = no result given. Rows were chosen to be rich in hits. Some 21% of all compounds tested hit in one or more screens of this group.

SMILES	CYP2C9 inhib	CYP2C9 activ	MRP resist rev	CYP2C19 inhib	MRP-1 activ	CYP2C19 activ
CC1CCCN(c2ccc(/C=C(\C#N)c3nn(-c4ccccc4)c(N)c3C#N)cc2[N+](=O)[O-])C1 (configuration not stated)	80*	0.2	nt	35	-1	0.6
COc1cccc(OCC(=O)O/N=C(\N)c2ccc(OC)c(OC)c2)c1	nt	nt	nt	nt	0	nt
Cc1cccc(N2C(=O)CC(N(C(=O)c3ccco3)c3cccc(C)c3)C2=O)c1 (configuration not stated)	nt	nt	-5	nt	-1	nt
COc1ccc(CN(C)C2CCCCC2)c(C)c1C	-2	1	6	76*	-1	0.2
COc1ccc(-c2noc(CCCC(=O)NCCc3ccccc3)n2)cc1OC	48	0.5	-3	47	-3	0.5
c1ccc2nc(-c3ccncc3)ccc2c1	36	0.6	nt	68*	0	0.3
CC(=O)Nc1cccc(OCC(=O)Nc2ccccc2)c1	-26	1.3	-6	34	-3	0.7
O=C1CCc2cc(S(=O)(=O)NC(Cc3ccccc3)C(=O)NC3CCCCC3)ccc2N1 (configuration not stated)	22	0.8	8	29	-1	0.7
CCN(CC)S(=O)(=O)c1ccc2c(c1)c(=O)c(C(=O)NCCCN(C)c1ccccc1)cn2C	57*	0.4	25	10	-1	0.9
CC(NC(=O)CCSCCC(=O)NC(C)c1ccccc1)c1ccccc1 (configuration not stated)	nt	nt	nt	nt	-3	nt
Nc1nc(-c2cccnc2)nn1C(=O)c1ccco1	-9	1.1	4	1	0	1
N#Cc1c(N)nc2c(c1-c1ccncc1)CCCCCC2	nt	nt	5	nt	nt	nt
COc1ccc(N=c2oc3c(OC)cccc3cc2C(=O)NCc2ccco2)c(OC)c1	54*	0.5	1	30	-3	0.7
CCC(=O)N1CCN(c2ccccc2NC(=O)Cc2ccc(Cl)cc2)CC1	16	0.8	7	26	-4	0.7
Cc1ccc(Cn2ccc(NC(=O)c3noc4c3CCc3ccccc3-4)n2)cc1	-67	1.7	5	-10	-3	1.1
O=C(NCc1cccnc1)c1cc(Sc2cccc(Cl)c2)nc2ccccc12	nt	nt	nt	nt	-3	nt
O=c1c2ccccc2nnn1CSc1nnc(-c2cccnc2)n1-c1ccccc1F	2	1	9	75*	-2	0.2
COc1ccc(/C(=C/c2ccc(OC(F)F)c(OC)c2)C(=O)O)cc1OC	nt	nt	nt	nt	0	nt
CC(C)NC(=O)CSc1nnc(-c2ccncc2)n1-c1ccccc1	58*	0.4	nt	92*	1	0.1
c1ccc(-c2ncc(CSc3nncn3-c3ccccc3)s2)cc1	-26	1.3	13	59*	-1	0.4
O=S(=O)(c1ccccc1Cl)N1CCC(O)(c2ccc3c(c2)OCO3)CC1	-54	1.5	nt	97*	-1	0
COC(=O)CSc1nc(C2CC2)cc(C(F)(F)F)c1C#N	0	1	11	66*	3	0.3
COc1ccccc1CNC(=O)CCS(=O)(=O)c1ccc2c(c1)CCCN2C(C)=O	-20	1.2	nt	4	-1	1
COc1ccc(-n2c(SCC#N)nc3ccccc3c2=O)cc1	68*	0.3	4	11	0	0.9
CCC(=O)c1ccc(OCC(O)Cn2c(C)nc3ccccc32)cc1 (configuration not stated)	50*	0.5	-10	72*	-3	0.3
SMILES	CYP2C9 inhib	CYP2C9 activ	MRP resist rev	CYP2C19 inhib	MRP-1 activ	CYP2C19 activ
O=C(CSCc1ccccc1)Nc1nccs1	44	0.6	-10	50*	2	0.5
O=C(/C=C/c1ccccc1)NC(NC(=S)Nc1cc(Cl)ccc1Cl)C(Cl)(Cl)Cl (configuration not stated)	87*	0.1	nt	28	-5	0.7
O=C(CCn1nnc2ccccc21)N1CCC(O)(c2cccc(F)c2)CC1	52*	0.5	1	43	-2	0.6
CC(C)(C)c1ccc(S(=O)(=O)NCCc2ccncc2)cc1	92*	0.1	1	100*	-2	0
Cc1ccc(C(=O)c2c[nH]c(C(=O)NCc3cccnc3)c2)cc1	24	0.8	nt	24	-5	0.8
COc1ccc(O)c(-c2[nH]ncc2C(=O)c2ccccc2)c1	64*	0.4	7	81*	0	0.2
Cc1ccc(C(C(=O)NCc2ccco2)N(C(=O)CNC(=O)c2cccs2)c2c(C)cc(C)cc2C)cc1 (configuration not stated)	20	0.8	nt	5	-2	1

Source: PubChem BioAssay (several laboratories)
